Results on 59 compounds are retold here after ChEMBL document CHEMBL4513216, “Probing the Open Global Health Chemical Diversity Library for Multistage-Active Starting Points for Next-Generation Antimalarials” (ACS Infect Dis, 2020).

The whole screen tested about 69,000 compounds, of which about 8,600 (12%) showed an effect of 50% or more. For the sample, strong results were picked, then their nearest neighbours and some compounds at random.

In the test the test system is Plasmodium berghei. Put plainly: Screen against P. berghei liver stage (PbLuc), transformed with Luciferase, at 10uM. In kind it is functional, HepG2. The following applies: tested at 10 uM.
Regarding `CCN(Cc1ccc2c(c1)OCO2)C(=O)NC(C)Cn1ccnc1` (centres undefined), the INHIBITION is listed as 26.4%.
For `Cc1nc(CN2CCN(C(=O)NC(C)Cn3ccnc3)CC2)cs1` (centres undefined), the INHIBITION is reported as -28.2%.
For `O=c1n(Cc2cccc(F)c2)nc2ncccn12`, the INHIBITION came to -31.7%.
`CC(=O)N1CCCN(C2CCCCc3ccccc32)CC1` (centres undefined): the INHIBITION amounted to 55.4%.
In the case of `Cc1noc(C)c1-c1ccc(C2CCCN2C(=O)c2ccncn2)nc1` (centres undefined), the INHIBITION was 61.7%.
Take `Cc1ccccc1C(O)c1ccncc1` (centres undefined): the INHIBITION was 1.95%.
With `CCN(C(=O)CN1CCn2c(C)nnc2C1)C1=CCCCC1` the figure was -6.46%.
With `CCN(CC)c1ncc(CNC2CCc3ncnn3C2)s1` (centres undefined) the figure was -17.9%; with `c1nc(N2CCOC(Cn3cncn3)C2)c2cc[nH]c2n1` (centres undefined), 33.8%.
As for `Cc1ccc(C(=O)Nc2c(C(=O)N(C)C)nn(C)c2C)cc1`, the INHIBITION turned out to be -10.6%.
As for `Cc1cc(C)c(CNC(=O)NCCNc2ccccn2)c(=O)[nH]1`, the INHIBITION was determined as 46.1%.
Turning to `CCNc1ncnc2c1CN(C1CCCNCC1)C(=O)CN2C` (centres undefined), the INHIBITION is listed as 40%.
Take `c1cncc(CN2Cc3nccn3CC(Cn3cccn3)C2)c1` (centres undefined): the INHIBITION was found to be 30.3%.
As for `Cc1cccc(C)c1OC1CCN(Cc2ccn(C)c(=O)c2)CC1`, the INHIBITION is listed as 58%.
With `O=C(c1ccncc1)N1CC[C@@H]2[C@@H](CC1)OCCN2c1cccnc1`, the INHIBITION was determined as 12.1%.
Turning to `CNCC(=O)N1CCCC(c2nccnc2Oc2cccc(F)c2)C1` (centres undefined), the INHIBITION worked out at 49.5%.
As for `OC(CNCCc1nnc2ccccn12)c1ccc(F)c(F)c1` (centres undefined), the INHIBITION was -55.3%.
With `CS(=O)(=O)N1CCCC(C(=O)Nc2cnn(Cc3ccc(F)cc3)c2)C1` (centres undefined) the figure was 30.8%; with `CCN(CCn1cccn1)C(=O)CN1C(=O)OC[C@@H]1C(C)C`, 64.5%; with `Cc1ccoc1C(=O)N1C[C@@H]2[C@@H](C1)OCC(=O)N2Cc1cccnc1`, 0%.
To `CCn1nc(C)c(-c2cncn2Cc2ccccc2CN(C)C)c1C` belongs 34.1%; to `CC(C)c1nc2n(n1)CC(NCc1nc(C3CC3)no1)CC2` (centres undefined), 16.8%.
Take `COc1ncccc1CNCc1cnc(N2CCOCC2)nc1`: the INHIBITION came out at -65%.
For the compound `Cc1ccc(CNC(=O)Nc2nncs2)cn1`, the INHIBITION is 27.4%.
In the case of `O=C(c1cccn1Cc1cccs1)N1CCC(C(=O)N2CCCC2)CC1`, the INHIBITION was found to be 11.6%.
Take `COc1c(C)cnc(CN2CCCC2c2noc(C3CC3)n2)c1C` (centres undefined): the INHIBITION turned out to be 21.3%.
Consider `O=C(NC1CCCN(c2ccccc2Cl)C1)c1c[nH]nn1` (centres undefined), for which the INHIBITION is given as 21.1%.
With `Cc1csc2c(N3CCNC(C(=O)Nc4ccc(F)cc4)C3)ncnc12` (centres undefined), the INHIBITION was 62.8%.
For `COc1ccc(C(=O)N2C[C@@H](NC(=O)N(C)C)[C@H](C(C)C)C2)c(OC)n1`, the INHIBITION is given as 54.6%.
Consider `CN(C)C1(CNC(=O)c2c(O)cc(Cl)cc2Cl)CCOCC1`, for which the INHIBITION stood at 54.8%.
To `CCn1c(CN2CCN(C(=O)C3CCC3)CC2)nc2c(F)cccc21` belongs 18.04%.
Turning to `CC(C)(C)c1nnc(CNc2cc(F)ccc2OCC2CCCO2)o1` (centres undefined), the INHIBITION is listed as 35.5%.
Turning to `Nc1nc(CCC(=O)N2CCOC(CC3CCCCC3)C2)cs1` (centres undefined), the INHIBITION is listed as 85.1%.
As for `Cc1ccc(-c2nc(CNC3CCc4ncnn4C3)cs2)cc1` (centres undefined), the INHIBITION was determined as 47.55%.
With `O=C(CN1C(=O)CCNC1=O)N1CCC(c2ccc(F)cc2)C1` (centres undefined) the figure was 33.4%.
Turning to `CN(C)CC(=O)N1CCc2sc(C(=O)N3CCOCC3)cc21`, the INHIBITION amounted to 43%.
`CC(CS(C)(=O)=O)NC(=O)N1CC2(CCCC2)c2ccccc21` (centres undefined): the INHIBITION is -16.1%.
`Cn1cc(CN2CCCC(CCc3ccc(F)cc3)C2)cn1` (centres undefined): the INHIBITION is on record as 59.2%.
For the compound `CCn1cc(CN2CCCC(c3[nH]ncc3-c3ccc(C)cc3)C2)cn1` (centres undefined), the INHIBITION was found to be 70.9%.
As to `CC(C)[C@]1(O)CN(C(=O)CNC(N)=O)C[C@H]1C`, the INHIBITION is given as 39.9%.
`CCOc1cc(CNC(C)c2ccc(F)cc2)ccn1` (centres undefined): the INHIBITION is 21.5%.
Turning to `O=C(NCCCn1nc2ccccn2c1=O)NCc1ccccc1`, the INHIBITION came out at -9.76%.
With `CCOC1COC2(CCN(Cc3ccc(C)c(C)c3)CC2)C1` (centres undefined) the figure was 30.9%.
Turning to `Cc1cnn(CC2CCCN2C(=O)c2cc3c(F)cccc3[nH]2)c1` (centres undefined), the INHIBITION was 24.6%.
Regarding `CCCNC(=O)c1nc2c(o1)CN(C(C)=O)C2`, the INHIBITION was -0.388%.
In the case of `Cc1cc(C(=O)N2CCC(c3nnc(Cn4ccnc4)n3C)CC2)cs1`, the INHIBITION is listed as -40.5%.
As for `CCCc1nc(C(C)(C)NC(=O)C2CC(=O)N(C3CC3)C2)no1` (centres undefined), the INHIBITION was determined as 40%.
With `O=C(Nc1cccc2c1CCCC2)c1cccnc1N1CCCNCC1` the figure was 53%; with `CN1CCCCCC1C(=O)N1CCCN(c2ccccc2)CC1` (centres undefined), 45.6%; with `O=C(Cc1cnc(-n2cccc2)s1)NCCCO`, -1.99%.
Regarding `CC1c2ncc(Cn3cccn3)n2CCN1S(=O)(=O)C1CC1` (centres undefined), the INHIBITION is 30.3%.
On to `Nc1ccc(C(=O)N2C[C@H]3CC[C@@H](C2)N(Cc2ccccc2)C3)cn1`, for which the INHIBITION is listed as -20.8%.
On to `CCn1cc2c(n1)CN(Cc1sccc1C)CC2COCC1CC1` (centres undefined), for which the INHIBITION worked out at 52%.
`O=C(c1ccco1)N1CCCC(c2cc(C(F)(F)F)n3ncnc3n2)C1` (centres undefined): the INHIBITION was 60.4%.
Consider `COC(=O)c1cc(C(=O)N2CCCCC2C)n(-c2ccccc2)n1` (centres undefined), for which the INHIBITION is recorded as 13.4%.
Take `CSCC(=O)N1CCc2c(cnc(C)c2-c2noc(-c3cc[nH]n3)n2)C1`: the INHIBITION is given as 12.1%.
`CC(NC(=O)Nc1ccc(-n2cncn2)cc1)C(=O)NC(C)(C)C` (centres undefined): the INHIBITION is on record as 41.4%.
For the compound `COCCN1CCC(C(=O)N(C)CCOc2ccc(C)cc2Cl)C1` (centres undefined), the INHIBITION is 59.3%.
Turning to `N#Cc1ccc(N2CCN(c3ccc4nncn4n3)CC2)nc1`, the INHIBITION is given as -23.4%.
